Bioassay records deposited in PubChem by National Center for Advancing Translational Sciences (NCATS).
In the library only some 6% were active in any assay of this set; here they are far more common.
VDR inhibitor – inhibitors of human vitamin D receptor. P11473. VDR-SRC2-3 peptide fluorescence polarization, 2 h. Potency, µM, for the others: max response, negative = inhibition, actives largely listed as inhibitors. 400,000 compounds, 0.93% hits
Target sequence (P11473 whole entry, looked up): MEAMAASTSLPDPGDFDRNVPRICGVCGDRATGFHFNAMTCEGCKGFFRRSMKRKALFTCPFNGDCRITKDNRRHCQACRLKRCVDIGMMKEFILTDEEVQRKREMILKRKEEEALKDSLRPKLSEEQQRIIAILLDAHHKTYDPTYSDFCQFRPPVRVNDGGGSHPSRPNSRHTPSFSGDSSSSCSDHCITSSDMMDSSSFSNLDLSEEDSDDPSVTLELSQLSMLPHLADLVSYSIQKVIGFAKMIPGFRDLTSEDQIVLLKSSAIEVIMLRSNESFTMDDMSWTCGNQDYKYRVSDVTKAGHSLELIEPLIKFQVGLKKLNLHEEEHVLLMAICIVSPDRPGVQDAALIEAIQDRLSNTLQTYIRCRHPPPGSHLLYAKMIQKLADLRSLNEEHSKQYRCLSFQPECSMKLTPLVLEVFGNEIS
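Fluorescence polarization assay of small-molecule disruption of VDR binding to coregulator peptide SRC2-3. Compounds and controls pin-transferred, then read after 2 h incubation at ambient room temperature.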
Tau fluor counter – counter-screen for tau fibril formation inhibitors; tau K18 P301L Alexa594 fluorescence, heparin fibrillization; Potency, µM (highest dose often 57.7 µM), without a hit: top-dose activity change, negative = decrease; 280,000 compounds, 0.93% hits; AID 1463; further: nearly all actives have a fitted effect of over 55% in size
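Human tau K18 P301L (15 uM unlabeled, 0.24 uM Alexa 594-labeled) in 100 mM sodium acetate pH 7 with 20 uM heparin, 6 hr at 37 C. ThT 30 uM added, 1 hr ambient; Alexa 594 FP and total fluorescence read at 555/632 nm.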
Tau fibril ThT – tau fibrillization inhibition (ThT binding); P10636; recombinant tau K18 P301L (four-repeat tau fragment), heparin-induced fibrillization, ThT fluorescence; Potency, µM (doses to about 57.4 µM), for inactives: at the highest dose activity, negative = inhibition, most hits filed as inhibitors; 270,000 compounds, 2.1% hits; AID 1460; further: nearly all actives have a fitted effect of over 55% in size
Target sequence (P10636 561-689 P618L limits assumed): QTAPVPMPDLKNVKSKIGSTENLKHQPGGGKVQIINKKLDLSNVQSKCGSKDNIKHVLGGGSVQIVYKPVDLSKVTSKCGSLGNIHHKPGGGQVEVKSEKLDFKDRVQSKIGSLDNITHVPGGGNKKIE
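K18 P301L tau (15 uM + 0.24 uM Alexa 594-tagged), heparin 20 uM, NaOAc pH 7, 6 h 37 C; ThT 30 uM, 1 h RT, ex 450/em 510 nm.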
Sfp PPTase inh – Sfp phosphopantetheinyl transferase inhibition | Q9F4F7 | Biochemical Sfp PPTase activity, qHTS | Potency, µM, without a hit: largest response in the series, negative = inhibition, usual class: inhibitors | 310,000 compounds, 3.5% hits;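 further: the enzyme is Sfp with the accession as filed and its product quenches rhodamine fluorescence; 0% = enzyme reaction without inhibitor and -100% = no enzyme wells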
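Buffer: 50 mM Hepes-Na pH 7.6, 10 mM MgCl2, 0.01% Nonidet P-40, 0.01% BSA. Enzyme 15 nM, pre-exposed to compound 15 min; substrates then added and fluorescence change tracked over 30 min.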
Tau FP inhib – inhibitors of human tau fibril formation; K18 P301L tau heparin fibrillization, Alexa594 FP, 6 h; Potency, µM (series often up to 57.7 µM), for inactives: at the top dose activity, negative = inhibition, hits mostly inhibitors; 280,000 compounds, 0.39% hits; AID 1468; further: nearly all actives have a fitted effect of over 55% in size
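Human K18 P301L fragment (15 uM unlabeled plus 0.24 uM Alexa 594-labeled) in 100 mM sodium acetate pH 7 with compound, aggregation induced by 20 uM heparin for 6 hr at 37 C. ThT (30 uM) added for 1 hr, then Alexa 594 FP read.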
PLK1 PBD block – PLK1 (human) polo-box domain binding inhibition; 360,000 compounds, 2.8% hits; Plk1 PBD binding of FITC phosphopeptide, fluorescence polarization; Potency, µM, for the others: max response, negative = inhibition, hits mostly inhibitors; further: series mostly up to about 57 µM; nearly all actives have a fitted effect of over 65% in size
Numbers without * were called inactive; u = inconclusive; x = no result given; [ ] = dose if it differs, or a comment. The call rests on the fitted dose curve; in most records, active means well fitted curve in the direction sought with a large enough effect; inconclusive means small, poorly fitted or top-dose-only effect, or another doubt; inactive means no such curve, though single readings can be large; an effect the other way counts as inactive or inconclusive. Unless noted, on the % scale 0 is the no-effect control and ±100 the full control effect; potency means the concentration at half of the fitted maximal effect.

SMILES | VDR inhibitor | Tau fluor counter | Tau fibril ThT | Sfp PPTase inh | Tau FP inhib | PLK1 PBD block
CCOc1ccc(-c2cc(NC(=O)Nc3ccccc3Cl)c(C(=O)OC)s2)cc1 | 4.4% | u | u | x | 3.2% | x
O=C(NCCn1cc(SCc2ccc(C(F)(F)F)cc2)c2ccccc21)c1cccs1 | 4.6% | 5.62µM*[quencher] | u | x | -13.7% | x
COc1ccc(NC(=O)c2cc(S(=O)(=O)NCCC3=CCCCC3)ccc2F)cc1 | 8.0% | -28.2% | 5.7% | x | -6.2% | x
Cc1[nH]c2ccccc2c1CN1CCC(Cc2ccccc2)CC1 | -11.0% | -24.6% | u | 79.4µM* | 10.3% | -9.5%
O=[N+]([O-])c1ccccc1/C=C/C=N/Nc1nc(N2CCCCC2)nc(N2CCCCC2)n1 | u | -5.4% | -13.0% | u | 11.6% | 26.7µM*
O=C(c1ccc(Cn2c(=S)[nH]c3ccccc3c2=O)cc1)N1CCN(c2ccccn2)CC1 | -13.7% | -23.4% | 4.3% | 11.9% | -9.4% | -1.2%
O=C(Nc1nccs1)C1CC=CCC1 (stereo not given) | -15.2% | x | x | -10.2% | x | -13.2%
CCN1CCN(CC(=O)Nc2ccc(C(C)=O)cc2)CC1 | 5.8% | x | x | u | x | -3.7%
CCc1nnc(SCc2ccc(OC)cc2)c2cc3sc(C)cc3n12 | 13.4% | -9.2% | -12.6% | x | 12.9% | x
O=C(O)c1cc(N/N=C/C=C/c2ccccc2[N+](=O)[O-])ccc1Cl | 7.2% | u | 3.55µM* | -25.7% | -2.8% | -15.3%
Nn1cnnc1N/N=C/c1ccccc1C(F)(F)F | -4.9% | x | x | u | x | -20.6%
Fc1ccc(Nc2ccnc(-c3ccccc3C(F)(F)F)n2)cc1 | 44.7µM* | x | x | 7.5% | x | x
O=S(=O)(c1ccc(NC(=S)Nc2ccccc2)cc1)N1CCOCC1 | -12.9% | -5.2% | -2.2% | -20.9% | -4.6% | -19.2%
CCCC(=O)N1CCC1(C)C(=O)Nc1ccc2c(c1)CCN2C(C)=O (stereo not given) | x | x | x | x | x | 0.7%
c1ccc2oc(C3=NNC(=NC4CC4)SC3)cc2c1 | -17.4% | -22.7% | 14.1µM* | -40.2% | -7.4% | u
COC(=O)c1ccccc1NC(=O)c1c(C)oc2ncn(C)c(=O)c12 | -16.8% | -3.6% | -1.2% | x | 0.4% | x
CNc1cc([N+](=O)[O-])ccc1N/C=C/C(=O)c1ccc2c(c1)OCO2 | -24.8% | -26.8% | 3.55µM* | u | 8.2% | -5.5%
O=C(N/N=C\c1ccc(-c2ccc([N+](=O)[O-])cc2)o1)c1ccc2c(c1)OCO2 | -12.3% | u | 0.891µM* | -11.3% | 7.5% | -2.9%
COc1ccc(C=C2C=C(C(C)(C)C)C(=O)C(C(C)(C)C)=C2)cc1OC | u | x | x | -21.7% | x | 29.9µM*
COc1ccc(NC(=S)Nc2ccc(OC)cc2OC)c(OC)c1 | -12.3% | 0.8% | -2.4% | u | 1.6% | 26.7µM*
NC1=NC(=O)C(Cc2ccc(F)cc2)S1 (stereo not given) | -15.0% | x | x | 6.4% | x | 23.8µM*
O=C1/C(=C\c2ccc(Br)cc2)SC(=S)N1NS(=O)(=O)c1ccccc1 | -1.1% | x | x | -17.2% | x | 21.2µM*
Cc1cc2cc(C(c3nnnn3Cc3ccco3)N3CCc4ccccc4C3)c(=O)[nH]c2cc1C (stereo not given) | 3.5% | -24.2% | 28.2µM* | 11.2µM* | u | -22.5%
CCCCOc1ccc(S(=O)(=O)NC(=O)C2(C)CCN2C(=O)Cc2cccs2)cc1 (stereo not given) | x | x | x | x | x | 2.1%
CCC(CO)Oc1cc(NCc2cccc(C)c2)c2ncn(C(C)C)c2c1 (stereo not given) | 89.1µM* | x | x | x | x | -14.8%
SMILES | VDR inhibitor | Tau fluor counter | Tau fibril ThT | Sfp PPTase inh | Tau FP inhib | PLK1 PBD block
CCOc1ccc(CNC(=O)c2ccccc2NC(=O)C2=CSCCO2)cc1 | u | x | x | -20.4% | x | 23.8µM*
CCc1ccc2[nH]c(=O)c(CN(CCN(C)C)C(=S)NCc3ccco3)cc2c1 | 2.4% | -6.2% | -12.8% | -14.8% | 2.3% | -8.7%
CC(C)NC(=O)NC(=O)CSc1nnc(-c2c[nH]c3ccccc23)o1 | 9.1% | x | x | -1.6% | x | -8.3%
Cc1ccc(C=C(C#N)C(=O)c2ccccc2)cc1 | x | x | x | x | x | 1.89µM*
O=c1c(CCc2ccccc2)nc2cnc(N3CCOCC3)nc2n1C1CC1 | -2.4% | x | x | 8.6% | x | x
CN(C)c1ccnc(-c2ccccc2C(F)(F)F)n1 | -25.5% | 2.2% | -0.2% | -22.3% | 8.2% | x
CC1(C#CC[N+]2(C)CCCCC2)CCC2C(O1)c1ccccc1OC2(C)C (stereo not given) | -12.0% | -5.0% | -7.5% | 56.2µM* | 4.7% | u
Oc1ccc2ccccc2c1SSc1c(O)ccc2ccccc12 | 10µM* | x | x | x | x | x
CCC(=O)N1CCc2cc(CNS(=O)(=O)c3ccccc3F)ccc21 | 13.7% | 6.4% | -1.1% | x | 2.6% | x
COc1ccc2cc(CN(Cc3ccco3)C(=S)NCC3CCCO3)c(=O)[nH]c2c1 (stereo not given) | 5.8% | 1.2% | 2.6% | -15.9% | -4.3% | -9.8%
CC(C)CCn1nnnc1C(c1ccccc1)N1CCN(C)CC1 (stereo not given) | -6.4% | -3.8% | -11.2% | 5.0% | -0.2% | -0.7%
COc1ccc(CSC2=C(C#N)C(=O)NC3(CCCCC3)S2)cc1 | x | x | x | x | x | -10.8%
COc1ccc(Cc2c(-c3ccc(F)cc3)nc3cc(C)c(Br)c(C)n23)c(C)c1 | x | x | x | x | x | -1.2%
CC(C)(C)OC(=O)N1C(=O)[C@](OC(=O)c2ccccc2)(c2ccc(F)cc2)c2ccccc21 | x | x | x | x | x | 2.6%
COC/C=C/C1=CC2=CC(=O)C(C)(OC(=O)c3cnc4ccccc4n3)C(=O)C2=CN1Cc1ccc2c(c1)OCO2 (stereo not given) | x | -6.3%[11.6 µM] | u | 10.7% | -0.7%[11.6 µM] | x
N#CC1=C(N)SC(N)=C(C#N)C1C1C=CCCC1 (stereo not given) | -16.8% | -7.0% | -8.3% | 39.8µM* | -1.8% | -9.0%
CCCS(=O)(=O)N1CC(=O)N(c2ccc(Cl)cc2C)C(C)(C(=O)NC2CCCC2)C1 (stereo not given) | -1.1% | 6.2% | 8.9% | x | 1.2% | x
COC(=O)c1c(NC(=O)CSc2nnc(-c3ccco3)n2C)sc(C)c1C | u | u | u | 3.5% | u | 29.9µM*
C=CCOc1cccn2c(N(C)C(=O)c3ccc(OC)cc3)c(CC)nc12 | x | x | x | x | x | -6.8%
CC(C)C(=O)Nc1cc(S(=O)(=O)N2CCOCC2)ccc1N1CCCCC1 | 70.8µM* | x | x | x | x | 23.8µM*
COc1cc2nc(N3CCN(C(=O)OCc4ccccc4)C(C(=O)NC(C)(C)C)C3)nc(N)c2cc1OC (stereo not given) | 6.5% | u | -13.2% | x | 4.2% | x
